PLK1 PBD block – qHTS for Inhibitors of PLK1-PDB (polo-like kinase 1 - polo-box domain): Primary Screen | 360,000 tested, 2.8% active | AID 720504, 2013 | Plk1 PBD binding of FITC phosphopeptide, fluorescence polarization | Potency, µM, usual class: inhibitors | Serine/threonine-protein kinase PLK1 (Homo sapiens), P53350; further: series mostly up to about 57 µM; nearly all actives have a fitted effect of over 65% in size
BAZ2B block – qHTS Assay for Inhibitors of BAZ2B | AlphaScreen BAZ2B-H3K14Ac peptide displacement | Potency, µM (doses to about 114 µM), hits mostly inhibitors | 360,000 tested, 4.4% active | AID 504333, 2011; further: nearly all actives have a fitted effect of over 60% in size
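In this displacement format the biotinylated H3(5-23) peptide acetylated at Lys14 serves as ligand at 50 nM, with BAZ2B at 50 nM in PBS pH 7.4 containing 0.01% Tween-20. Donor and acceptor beads are 10 ug/mL final.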
HP1b binding inh – HTS for Inhibitors of HP1-beta Chromodomain Interactions with Methylated Histone Tails | Chromobox protein homolog 1 (Homo sapiens), P83916 | AlphaScreen HP1-beta / biotin-H3K9me3 peptide binding | Potency, µM (doses to about 114 µM), actives largely listed as inhibitors | 390,000 tested, 0.56% active | AID 540317, 2011; further: nearly all actives have a fitted effect of over 70% in size
Target sequence (P83916 whole entry, looked up): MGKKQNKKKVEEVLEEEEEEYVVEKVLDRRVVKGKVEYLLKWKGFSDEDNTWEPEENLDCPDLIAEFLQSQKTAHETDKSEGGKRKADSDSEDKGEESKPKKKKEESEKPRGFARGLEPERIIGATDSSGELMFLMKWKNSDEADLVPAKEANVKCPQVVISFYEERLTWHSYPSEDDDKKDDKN
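AlphaScreen: HP1-beta (50 nM) preformed 30 min with biotin-H3(1-18)K9me3 peptide (50 nM) in PBS pH 7.4, 0.01% Tween-20. Compound added for 30 min at RT, then streptavidin donor/nickel chelate acceptor beads (10 ug/mL) for 30 min.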
JMJD2A Tudor – qHTS Assay for Inhibitors of JMJD2A-Tudor Domain | Lysine-specific demethylase 4A (Homo sapiens), O75164 | AlphaScreen JMJD2A-Tudor / H3K4me3 peptide binding | Potency, µM (series often up to 114 µM), usual class: inhibitors | 390,000 tested, 4.4% active | AID 504339, 2011; further: nearly all actives have a fitted effect of over 50% in size
G9a block – qHTS Assay for Inhibitors of Histone Lysine Methyltransferase G9a; Histone-lysine N-methyltransferase EHMT2 (Homo sapiens), Q96KQ7; G9a H3K9 monomethylation, AlphaScreen, 2 h; Potency, µM (series often up to 102 µM), most hits filed as inhibitors; 350,000 tested, 8.8% active; AID 504332, 2011; further: nearly all actives have a fitted effect of over 75% in size
Target sequence (Q96KQ7 913-1193 limits assumed): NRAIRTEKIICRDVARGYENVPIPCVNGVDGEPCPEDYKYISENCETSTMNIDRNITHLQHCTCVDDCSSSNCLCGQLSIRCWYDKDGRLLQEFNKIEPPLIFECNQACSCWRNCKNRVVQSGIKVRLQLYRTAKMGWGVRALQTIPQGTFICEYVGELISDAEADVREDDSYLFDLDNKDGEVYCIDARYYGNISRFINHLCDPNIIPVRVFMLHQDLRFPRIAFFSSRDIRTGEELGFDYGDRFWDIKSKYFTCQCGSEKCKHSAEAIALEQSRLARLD
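Readings reflect AlphaScreen signal from monomethyl-H3K9 antibody detection. HMT at 20 nM; substrate b-H3K9 500 nM; cofactor SAM 20 uM; 2 h RT reaction; compounds tested as titrations in qHTS with 15 min preincubation.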
Sfp inh – qHTS Assay for Inhibitors of Bacillus subtilis Sfp phosphopantetheinyl transferase (PPTase); 310,000 tested, 3.5% active; Biochemical Sfp PPTase activity, qHTS; Potency, µM, hits mostly inhibitors;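 further: the enzyme is Sfp with the accession as filed and its product quenches rhodamine fluorescence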
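Step 1, compound plus 15 nM Sfp-PPTase, 15 min, room temperature. Step 2, add rhodamine-CoA (5 uM) and BHQ-2-YbbR (12.5 uM). Step 3, read 525/598 nm fluorescence at 0 and 30 min.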
Of the large screens only hits and unclear results are named; the others gave an inactive call; ! = a repeat was not active. Most compounds without a hit are left out; they make up all but 12% or so of the library. The call rests on the fitted dose curve; in most records, active means well fitted curve in the direction sought with a large enough effect; inconclusive means small, poorly fitted or top-dose-only effect, or another doubt; inactive means no such curve, though single readings can be large; an effect the other way counts as inactive or inconclusive.

O=C(CSc1ncc2c(n1)-c1ccccc1N(Cc1ccc(Cl)cc1)S2(=O)=O)c1ccccc1	none (no result: PLK1 PBD block, Sfp inh)
COc1ccc(-c2ccc(C3C4C=CCC(C)C4C(=O)N3Cc3ccccc3)c(F)c2)cc1 (stereo unspecified)	Sfp inh inconclusive (no result: PLK1 PBD block, BAZ2B block, G9a block)
COc1cc(-c2c(C#N)c(N)nc3c2CCCC3)ccc1O	PLK1 PBD block 3.4µM
CN(C)S(=O)(=O)c1ccc(/C(O)=C2/C(=O)C(=O)N(Cc3cccnc3)C2c2cccs2)cc1 (stereo unspecified)	G9a block 39.8µM
C=CCc1ccc(OCCCCCN2CCOCC2)c(OC)c1	BAZ2B block 50µM, HP1b binding inh inconclusive, JMJD2A Tudor 3.5µM, G9a block 13µM
C[C@@H]1CN([C@@H](C)CO)C(=O)CCCn2nncc2CO[C@@H]1CN(C)C(=O)Nc1ccc(C(C)(C)C)cc1	none (no result: BAZ2B block, HP1b binding inh, JMJD2A Tudor, G9a block, Sfp inh)
COc1ccc(-n2ncc3c(NCc4ccccn4)ncnc32)cc1	BAZ2B block inconclusive, JMJD2A Tudor 14.1µM
COc1ccc(CNC(=S)Nc2cc(C)ccc2C)cc1	PLK1 PBD block inconclusive, G9a block inconclusive
CNc1cc(-c2cccc(C(=O)N3CCOCC3)c2)ncn1	none (no result: BAZ2B block, HP1b binding inh, JMJD2A Tudor, G9a block, Sfp inh)
O=C(Cc1cccs1)Nc1nnc(Cc2ccccc2)s1	PLK1 PBD block 27µM, BAZ2B block 50µM, HP1b binding inh inconclusive, JMJD2A Tudor 50µM, G9a block inconclusive
O=C(Nc1ccccc1)/C(=C\c1ccccc1)NC(=O)c1ccco1	none (no result: G9a block)
CN(c1ccccc1)S(=O)(=O)c1cccc(C(=O)NCCc2ccc(O)c(O)c2)c1	HP1b binding inh inconclusive, JMJD2A Tudor 13µM, G9a block 8.9µM, Sfp inh 18µM
Cc1cccc(-n2c(=O)c3c4c(sc3n3c(=S)[nH]nc23)CCC4)c1	JMJD2A Tudor 18µM, G9a block inconclusive, Sfp inh inconclusive
Cc1ccc(-n2cc[nH]c2=S)cc1C	JMJD2A Tudor 35µM, G9a block inconclusive, Sfp inh 79µM
O=C(NCc1ccco1)c1ccc(Br)s1	BAZ2B block inconclusive
CN(C(Cc1ccc(OS(=O)(=O)c2cccc3cnccc23)cc1)C(=O)N1CCN(c2ccccc2)CC1)S(=O)(=O)c1cccc2cnccc12 (stereo unspecified)	G9a block 16µM! (no result: PLK1 PBD block, BAZ2B block, HP1b binding inh, JMJD2A Tudor)
CC(=O)Nc1ccccc1-c1nc2ccccc2nc1OCC(=O)c1ccc(Cl)cc1	none
CCCN(C(=O)c1nn(-c2ccc(C)cc2)c(=O)c2c1c1ccccc1n2C)c1ccccc1C	HP1b binding inh inconclusive (no result: PLK1 PBD block, BAZ2B block, Sfp inh)
COc1ccccc1C(=O)NNC(=O)c1ccccc1Br	none
COC(=O)[C@@]1(Cc2ccccc2)[C@H]2c3cc(C(=O)N4CCCC4)n(Cc4cc(F)cc5c4OCOC5)c3C[C@H]2CN1C(=O)c1ccccc1	none (no result: PLK1 PBD block, BAZ2B block, HP1b binding inh, JMJD2A Tudor, G9a block)
COc1cc(O)c(C(CCN2CCN(c3ccccc3)CC2)c2ccc3c(c2)OCO3)c(OC)c1 (stereo unspecified)	BAZ2B block 10µM, JMJD2A Tudor 18µM, G9a block inconclusive
CC(C)CCSc1cc(NCCO)c([N+](=O)[O-])c2nonc12	G9a block 50µM
COc1ccccc1Nc1nc(N)nc(CN2CC(C)CC(C)C2)n1 (stereo unspecified)	BAZ2B block inconclusive, G9a block 10µM
CCn1c(O)c(N=NC2=NC(=O)CS2)c2ccccc21	BAZ2B block 50µM, JMJD2A Tudor inconclusive
Cc1cccc2c(=O)cc(CSCC(=O)Nc3ccc(Cl)cc3)[nH]c12	none (no result: PLK1 PBD block, Sfp inh)
CCOC(=O)C1=C(C)N=c2s/c(=C\c3ccc(OCC(=O)O)cc3)c(=O)n2C1c1ccccc1 (stereo unspecified)	PLK1 PBD block inconclusive, BAZ2B block inconclusive
Cc1ccc(C)c(OCCCNCc2ccccc2)c1	BAZ2B block inconclusive, JMJD2A Tudor 45µM, G9a block inconclusive
Cc1ccc(CSC2=Nc3sccc3C3=NC(=O)CN23)cc1	none
O=C(NCc1n[nH]c(=S)n1-c1ccc(Br)cc1)c1ccc(S(=O)(=O)N2CCOCC2)cc1	JMJD2A Tudor inconclusive, G9a block 3.2µM
Cc1onc(-c2ccccc2)c1C(=O)Nc1nncs1	JMJD2A Tudor inconclusive
O=c1c2c3c(sc2n2c(=S)[nH]nc2n1-c1ccccc1)CCC3	JMJD2A Tudor 3.2µM (no result: G9a block)
O=C(CCCN1C(=O)/C(=C\c2ccco2)SC1=S)Nc1ccc2ccccc2c1	BAZ2B block inconclusive, G9a block 25µM, Sfp inh inconclusive
Cc1ccc(NC(=O)CSCC(=O)N2CCCc3ccccc32)cc1	G9a block 45µM (no result: Sfp inh)
Cc1ccc(CCNc2nc3c(S(=O)(=O)c4ccc(C)cc4)nnn3c3ccsc23)cc1	none (no result: PLK1 PBD block, Sfp inh)
CCN1C(=O)/C(=C\c2ccco2)C(C(=O)OC)=C1C	BAZ2B block inconclusive, JMJD2A Tudor inconclusive, G9a block inconclusive
Cc1ccnc(N2C(=O)c3ccccc3C2O)c1 (stereo unspecified)	none
Cn1c(=O)[nH]c(=O)c2c1nc1n(CCO)c(-c3ccccc3)cn21	none (no result: PLK1 PBD block, Sfp inh)
Cc1ccc(CN(Cc2ccco2)C(=S)NCC(=O)NC2CC2)cc1	G9a block 18µM, Sfp inh 50µM
O=[N+]([O-])c1ccc(Nc2ccccc2O)c2nonc12	BAZ2B block inconclusive, HP1b binding inh inconclusive, JMJD2A Tudor 50µM, G9a block inconclusive
CCN(Cc1ccccc1)S(=O)(=O)c1ccc(C(=O)N2CCN(c3nc4ccccc4s3)CC2)cc1	none
CCOC(=O)/C=C1\CC(C(=O)OCC)Oc2c(OC)cccc21 (stereo unspecified)	PLK1 PBD block inconclusive, JMJD2A Tudor inconclusive, G9a block 31.6µM (no result: BAZ2B block)
COc1cc(C=O)ccc1OCc1cccc(Br)c1	none
CC(C)C[C@H](NC(=O)c1nc[nH]c1C(=O)N[C@@H](CCCCN)C(=O)OC(C)(C)C)C(=O)OC(C)(C)C	none (no result: BAZ2B block, G9a block, Sfp inh)
CCn1c(CC(=O)Nc2ccc(F)cc2)nnc1SCC(=O)Nc1nnc(C)s1	none
O=C(O)[C@H](Cc1ccccc1)N1Cc2ccccc2C1=O	BAZ2B block inconclusive, G9a block 79µM
COc1ccc(-n2c(COc3ccc4c(c3)OCO4)nnc2SCC(=O)O)cc1	G9a block 50µM
Cc1ccc(S(=O)(=O)Oc2ccc3c(c2)O/C(=C\c2cccnc2)C3=O)cc1	JMJD2A Tudor inconclusive
